The values that follow come from PubChem BioAssay (EPA / NIEHS).

A short description of test [1]: ATG_PXRE_CIS: Attagene CIS-FACTORIAL HepG2 Assay for human Pregnane X Receptor Element (PXRE) (AID 2282957). Particulars: HepG2 Attagene CIS-FACTORIAL PXRE reporter, mRNA; actives raise or lower the signal. The essentials: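 HepG2 cells transiently transfected with cis-element-driven multiplexed reporter units; after 24 h chemical exposure, reporter mRNA measured by RT-PCR, 6-FAM labelling, HpaI digestion and capillary electrophoresis. Bidirectional fitting relative to DMSO.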

Test [2] is described as follows: ATG_RORE_CIS: Attagene CIS-FACTORIAL HepG2 Assay for human RAR-related Orphan Receptor Element (RORE) (AID 2282959). Particulars: HepG2 Attagene cis-factorial RORE reporter, mRNA; actives raise or lower the signal. The essentials: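 Transient MRTU transfection of human HepG2 liver cells (FuGene 6); 24 h compound exposure; TriZol RNA, oligo(dT) RT, PCR, FAM labeling, HpaI cut, CE fragment analysis. DMSO = negative control/baseline.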

Test [3] is described as follows: ATG_Sox_CIS: Attagene CIS-FACTORIAL HepG2 Assay for human SRY-box transcription factor (SOX) (AID 2282960). Particulars: HepG2 Attagene cis-factorial SOX reporter, mRNA; actives raise or lower the signal. The essentials:
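Endogenous factor activity in human liver HepG2 cells carrying transfected cis-regulated reporter units. RNA taken 24 h post-dose, reverse-transcribed, PCR-amplified and sized by capillary electrophoresis. Gain or loss of signal fitted relative to DMSO.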

The target of test [4] is Transcription factor Sp1 (Homo sapiens) (UniProt P08047). As to the kind of experiment: ATG_Sp1_CIS: Attagene CIS-FACTORIAL HepG2 Assay for human Specificity Protein 1 (Sp1) (AID 2282961). The note with it: HepG2 Sp1 cis-reporter transcription, actives raise or lower the signal. The essentials:
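Transient MRTU-transfected HepG2, 24 h compound exposure. Total RNA → oligo(dT) RT → PCR of reporter → 6-FAM primer extension → HpaI digest → CE. Endpoint fitted both directions vs DMSO.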

Test [5] in a line: ATG_SREBP_CIS: Attagene CIS-FACTORIAL HepG2 Assay for human Sterol Regulatory Element Binding (SREBP) (AID 2282962). Particulars: HepG2 Attagene cis-factorial SREBP reporter, mRNA; actives raise or lower the signal. The procedure, abridged:
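mRNA induction of transfected cis-promoter reporters in HepG2 cells, 24 h post-dose. Detection: RT-PCR with 6-FAM-labelled products, HpaI digest, capillary electrophoresis. DMSO served as negative control and baseline.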

The nature of test [6]: ATG_TA_CIS: Attagene CIS-FACTORIAL HepG2 Assay for human TA Basal Promoter (AID 2282964). The note with it: HepG2 Attagene CIS-factorial TA basal promoter reporter; actives raise or lower the signal. The procedure, abridged:
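Transient MRTU transfection of HepG2 preceded 24 h compound exposure. Reporter mRNA levels were then read by RT-PCR with capillary electrophoresis, and this background-control endpoint was fitted bidirectionally to DMSO.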

Test [7] can be described thus: ATG_TCF_b_cat_CIS: Attagene CIS-FACTORIAL HepG2 Assay for human T-Cell-Factor with beta-catenin (TCF/b-cat) (AID 2282965). The note with it: HepG2 TCF/beta-catenin cis-reporter transcription, actives raise or lower the signal. The procedure, abridged:
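HepG2 cells transiently transfected with multiple cis-promoter-regulated reporter transcription units, so endogenous transcription factor activity is measured. Reporter mRNA read 24 hours after dosing by RT-PCR, fluorescent labelling and capillary electrophoresis; bidirectional fitting against DMSO.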

Test [8] in a line: ATG_TAL_CIS: Attagene CIS-FACTORIAL HepG2 Assay for human TAL Basal Promoter (AID 2282966).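 Further: background control endpoint measuring basal TAL promoter reporter mRNA not a specific factor.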 Particulars: HepG2 Attagene cis-factorial TAL promoter reporter; actives raise or lower the signal. The procedure, abridged: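 HepG2 cells transiently transfected with multiplexed cis-promoter reporter units, dosed 24 h. Reporter mRNA quantified by RT-PCR, 6-FAM labelling, HpaI digestion and capillary electrophoresis; TAL basal promoter serves as background control, fitted bidirectionally versus DMSO.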

The nature of test [9]: ATG_TGFb_CIS: Attagene CIS-FACTORIAL HepG2 Assay for human Transforming Growth Factor (TGF) (AID 2282967). The note with it: HepG2 Attagene CIS TGFb reporter, mRNA transcription; actives raise or lower the signal. The essentials: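 After a 24-hour incubation with compound, transfected HepG2 cells were lysed for RNA; reporter cDNA was amplified, fluorescently end-labeled and separated by CE. DMSO served as baseline for bidirectional fits.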

A short description of test [10]: ATG_VDRE_CIS: Attagene CIS-FACTORIAL HepG2 Assay for human Vitamin D Receptor Element (VDRE) (AID 2282968). Particulars: HepG2 VDRE cis-reporter transcription, actives raise or lower the signal. The procedure, abridged: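 HepG2 cells transiently transfected with cis-element reporter units, dosed 24 h; reporter mRNA measured by RT-PCR, 6-FAM labeling, HpaI digestion and capillary electrophoresis. Activity fitted bidirectionally against DMSO baseline.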

Test [11] deals with Nuclear receptor subfamily 1 group I member 3 (Homo sapiens) (UniProt Q14994). In words: ATG_CAR_TRANS: Attagene TRANS-FACTORIAL HepG2 Assay for human Constitutive Androstane Receptor (CAR) (AID 2282969; active means hit-call score of the fitted dose curve at least 0.9, where 1 is the maximum;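 further: activators raise reporter mRNA above DMSO so AC50 marks induction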). The note with it: HepG2 Attagene TRANS-FACTORIAL CAR reporter. The essentials:
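HepG2 cells transiently transfected with multiplexed GAL4-UAS reporter units expressing chimeric NR-Gal4 proteins; compound exposure 24 h. Reporter mRNA measured by RT-PCR, 6-FAM labelling, HpaI digestion and capillary electrophoresis; gain-of-signal fitted against DMSO baseline.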

Test [12] has as its target Estrogen receptor (Homo sapiens) (UniProt P03372). In words: ATG_ERa_TRANS: Attagene TRANS-FACTORIAL HepG2 Assay for human Estrogen Receptor alpha (ERa) (AID 2282970; active means hit-call score of the fitted dose curve at least 0.9, where 1 is the maximum). Particulars: HepG2 Attagene TRANS ERa GAL4 reporter, mRNA. The essentials:
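HepG2 cells transiently transfected with multiplexed GAL4-UAS reporter units read out chimeric NR-Gal4 activity. After 24 h compound exposure, reporter mRNA was quantified by RT-PCR, 6-FAM labeling, HpaI digestion and capillary electrophoresis, relative to DMSO.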

Test [13] concerns the target X-box-binding protein 1 (Homo sapiens) (UniProt P17861). In words: ATG_Xbp1_CIS: Attagene CIS-FACTORIAL HepG2 Assay for human X-box Binding Protein 1 (XBP1) (AID 2282972). Particulars: HepG2 XBP1 cis-element reporter, Attagene multiplex; actives raise or lower the signal. The essentials:
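Fluorescence-labelled cDNA fragments from reporter transcripts, separated by capillary electrophoresis, give the signal. Source: HepG2 cells transfected with promoter-driven reporter units, harvested 24 h post-dose. DMSO served as reference for bidirectional curve fitting.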

Test [14] in a line: ATG_GAL4_TRANS: Attagene TRANS-FACTORIAL HepG2 Assay for GAL4 (Internal Marker) (AID 2282976; active means hit-call score of the fitted dose curve at least 0.9, where 1 is the maximum). Particulars: HepG2 Attagene TRANS GAL4 internal marker reporter. The procedure, abridged: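 Background-control readout: GAL4-UAS reporter transcript in transiently transfected HepG2 cells after 24 h compound exposure. Measured by RT-PCR, 6-FAM primer extension, HpaI digest and capillary electrophoresis; gain-of-signal fit versus DMSO.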

In test [15] the target is Estrogen-related receptor gamma (Homo sapiens) (UniProt P62508). In words: ATG_ERRg_TRANS: Attagene TRANS-FACTORIAL HepG2 Assay for human Estrogen-Related Receptor gamma (ERRg) (AID 2282977; active means hit-call score of the fitted dose curve at least 0.9, where 1 is the maximum;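 further: hits increase reporter signal over DMSO so potencies reflect activators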). The note with it: HepG2 Attagene TRANS reporter, ERRg transactivation. The essentials: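 Transient HepG2 transfectants, 24 h compound exposure, GAL4-UAS reporter mRNA by RT-PCR/6-FAM labelling/capillary electrophoresis; positive direction vs DMSO.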
Estrogen-related receptor gamma (Homo sapiens), sequence (P62508 whole entry, looked up, the tested form may be a part): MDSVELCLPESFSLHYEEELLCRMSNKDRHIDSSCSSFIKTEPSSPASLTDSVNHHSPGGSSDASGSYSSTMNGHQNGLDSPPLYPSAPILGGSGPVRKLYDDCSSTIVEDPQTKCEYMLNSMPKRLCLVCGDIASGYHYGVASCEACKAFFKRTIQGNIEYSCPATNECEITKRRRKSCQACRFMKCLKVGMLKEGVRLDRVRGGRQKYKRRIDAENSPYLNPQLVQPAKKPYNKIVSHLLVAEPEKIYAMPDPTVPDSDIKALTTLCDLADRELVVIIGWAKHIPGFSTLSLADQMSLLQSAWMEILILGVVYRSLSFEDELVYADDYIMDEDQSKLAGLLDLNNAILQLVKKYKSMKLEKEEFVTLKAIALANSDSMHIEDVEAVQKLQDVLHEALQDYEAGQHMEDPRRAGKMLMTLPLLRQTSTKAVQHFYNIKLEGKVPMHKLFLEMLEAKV

The target of test [16] is Signal transducer and activator of transcription 3 (Homo sapiens) (UniProt P40763). In words: ATG_STAT3_CIS: Attagene CIS-FACTORIAL HepG2 Assay for human Signal Transducer and Activator of Transcription 3 (STAT3) (AID 2282963). Particulars: HepG2, Attagene cis-factorial STAT3 reporter transcription; actives raise or lower the signal. The procedure, abridged:
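HepG2 cells transiently transfected with cis-element-driven multiple reporter transcription units; after 24 h chemical exposure, reporter mRNA measured by RT-PCR, 6-FAM primer-extension labelling, HpaI digestion and capillary electrophoresis. Bidirectional fitting versus DMSO baseline.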

Test [17] is described as follows: ATG_M_19_TRANS: Attagene TRANS-FACTORIAL HepG2 Assay for M19 Transcription Factor (Internal Marker) (AID 2282974; active means hit-call score of the fitted dose curve at least 0.9, where 1 is the maximum). The note with it: HepG2 Attagene TRANS-FACTORIAL M19 internal marker reporter. The procedure, abridged:
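Fluorescence of 6-FAM-labelled reporter cDNA fragments, separated by capillary electrophoresis, served as the readout. These derived from HepG2 cells carrying transfected GAL4-UAS reporter units after 24 h dosing, with DMSO as negative control.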

Test [18] deals with Glucocorticoid receptor (Homo sapiens) (UniProt P04150). As to the kind of experiment: ATG_GR_TRANS: Attagene TRANS-FACTORIAL HepG2 Assay for human Glucocorticoid Receptor (GR) (AID 2282978; active means hit-call score of the fitted dose curve at least 0.9, where 1 is the maximum;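 further: activators score as hits since higher reporter transcript over DMSO is fitted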). The note with it: HepG2 Attagene TRANS GR reporter, mRNA transcription. The procedure, abridged:
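Fluorescent capillary-electrophoresis quantitation of reporter mRNA is the readout, taken 24 h after dosing human HepG2 cells carrying transiently transfected GAL4-UAS reporter units activated by chimeric NR-GAL4 fusions; activity scored as induction over DMSO.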

“And” between values parts separate entries of the source, which are not always exact repeats. Equal entries are not always repeated. Records with an inconclusive call do not appear. More than one record can exist for a structure, and the calls need not agree. The source made the active and inactive calls. How the source made its calls, unless noted: active means hit-call score of the fitted dose curve at least 0.9, where 1 is the maximum; inactive means score below 0.9.

Signal transducer and activator of transcription 3 (Homo sapiens), sequence (P40763 whole entry, looked up): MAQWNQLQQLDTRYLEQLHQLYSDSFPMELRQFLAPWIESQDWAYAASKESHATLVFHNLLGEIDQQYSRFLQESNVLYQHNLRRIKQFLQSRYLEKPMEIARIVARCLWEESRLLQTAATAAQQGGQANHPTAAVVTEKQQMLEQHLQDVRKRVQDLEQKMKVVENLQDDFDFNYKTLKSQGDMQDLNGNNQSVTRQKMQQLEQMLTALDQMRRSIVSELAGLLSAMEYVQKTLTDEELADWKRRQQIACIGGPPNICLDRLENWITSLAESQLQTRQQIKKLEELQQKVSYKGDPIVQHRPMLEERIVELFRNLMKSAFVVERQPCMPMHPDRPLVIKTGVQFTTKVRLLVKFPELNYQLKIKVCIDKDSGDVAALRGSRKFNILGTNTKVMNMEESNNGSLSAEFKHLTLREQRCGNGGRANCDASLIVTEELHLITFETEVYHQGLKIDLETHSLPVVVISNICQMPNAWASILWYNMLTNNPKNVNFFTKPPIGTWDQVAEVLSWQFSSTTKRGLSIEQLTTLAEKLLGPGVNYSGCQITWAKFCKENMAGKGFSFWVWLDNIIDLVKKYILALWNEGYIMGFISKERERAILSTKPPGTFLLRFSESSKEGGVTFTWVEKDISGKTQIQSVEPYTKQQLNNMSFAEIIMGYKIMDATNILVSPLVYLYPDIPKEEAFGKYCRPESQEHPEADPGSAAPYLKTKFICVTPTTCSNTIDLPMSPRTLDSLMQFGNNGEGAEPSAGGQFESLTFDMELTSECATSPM
Transcription factor Sp1 (Homo sapiens), sequence (P08047 whole entry, looked up): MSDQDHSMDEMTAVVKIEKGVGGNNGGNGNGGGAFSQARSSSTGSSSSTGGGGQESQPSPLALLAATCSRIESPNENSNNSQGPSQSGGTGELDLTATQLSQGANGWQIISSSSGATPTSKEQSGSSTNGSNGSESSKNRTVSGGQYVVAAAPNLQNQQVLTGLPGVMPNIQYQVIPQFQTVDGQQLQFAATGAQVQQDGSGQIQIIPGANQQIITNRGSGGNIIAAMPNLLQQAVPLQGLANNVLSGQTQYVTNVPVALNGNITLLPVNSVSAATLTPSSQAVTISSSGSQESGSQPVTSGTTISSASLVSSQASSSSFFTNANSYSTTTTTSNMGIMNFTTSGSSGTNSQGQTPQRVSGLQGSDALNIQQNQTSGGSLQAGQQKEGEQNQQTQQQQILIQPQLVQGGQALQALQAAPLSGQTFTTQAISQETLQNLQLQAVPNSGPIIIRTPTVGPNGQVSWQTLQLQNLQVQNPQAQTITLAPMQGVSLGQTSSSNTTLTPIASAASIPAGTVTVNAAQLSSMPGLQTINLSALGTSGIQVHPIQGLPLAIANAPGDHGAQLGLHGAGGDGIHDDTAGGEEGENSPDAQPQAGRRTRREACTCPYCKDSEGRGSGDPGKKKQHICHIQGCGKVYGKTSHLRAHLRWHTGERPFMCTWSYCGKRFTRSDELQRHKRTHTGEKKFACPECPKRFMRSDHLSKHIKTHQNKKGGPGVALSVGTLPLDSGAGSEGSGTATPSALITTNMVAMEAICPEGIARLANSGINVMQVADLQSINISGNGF
X-box-binding protein 1 (Homo sapiens), sequence (P17861 whole entry, looked up, the tested form may be a part): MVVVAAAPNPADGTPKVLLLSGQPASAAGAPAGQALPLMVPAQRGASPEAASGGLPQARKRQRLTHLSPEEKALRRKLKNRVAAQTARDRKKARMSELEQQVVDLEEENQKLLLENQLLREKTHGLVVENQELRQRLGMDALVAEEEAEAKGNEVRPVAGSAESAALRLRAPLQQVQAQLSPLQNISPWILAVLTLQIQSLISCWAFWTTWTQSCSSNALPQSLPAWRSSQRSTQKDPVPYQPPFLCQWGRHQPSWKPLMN
Estrogen receptor (Homo sapiens), sequence (P03372 whole entry, looked up, the tested form may be a part): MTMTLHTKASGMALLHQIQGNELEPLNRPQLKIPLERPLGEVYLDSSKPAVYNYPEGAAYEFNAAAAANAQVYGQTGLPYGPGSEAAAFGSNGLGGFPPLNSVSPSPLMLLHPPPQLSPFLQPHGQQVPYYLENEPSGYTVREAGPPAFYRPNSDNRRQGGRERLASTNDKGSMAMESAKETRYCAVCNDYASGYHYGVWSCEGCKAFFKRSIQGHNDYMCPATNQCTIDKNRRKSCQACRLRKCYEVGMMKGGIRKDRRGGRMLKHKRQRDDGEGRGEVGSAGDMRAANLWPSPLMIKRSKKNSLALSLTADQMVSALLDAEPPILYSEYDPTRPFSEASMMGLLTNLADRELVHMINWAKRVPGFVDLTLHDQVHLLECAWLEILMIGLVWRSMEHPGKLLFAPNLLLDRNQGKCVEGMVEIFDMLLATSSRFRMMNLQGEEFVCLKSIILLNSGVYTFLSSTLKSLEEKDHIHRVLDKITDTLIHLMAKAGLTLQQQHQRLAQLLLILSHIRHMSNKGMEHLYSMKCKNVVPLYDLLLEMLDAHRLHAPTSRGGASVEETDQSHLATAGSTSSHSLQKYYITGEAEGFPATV
Nuclear receptor subfamily 1 group I member 3 (Homo sapiens), sequence (Q14994 whole entry, looked up, the tested form may be a part): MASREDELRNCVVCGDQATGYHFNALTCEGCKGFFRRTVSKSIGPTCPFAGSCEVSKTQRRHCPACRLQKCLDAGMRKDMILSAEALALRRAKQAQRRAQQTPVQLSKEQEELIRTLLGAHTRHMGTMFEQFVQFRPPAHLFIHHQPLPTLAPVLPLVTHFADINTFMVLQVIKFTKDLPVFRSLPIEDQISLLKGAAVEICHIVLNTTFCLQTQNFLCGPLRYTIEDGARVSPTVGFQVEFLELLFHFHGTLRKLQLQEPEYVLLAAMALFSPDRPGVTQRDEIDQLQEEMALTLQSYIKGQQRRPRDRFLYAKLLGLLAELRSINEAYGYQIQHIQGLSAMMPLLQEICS
Glucocorticoid receptor (Homo sapiens), sequence (P04150 whole entry, looked up, the tested form may be a part): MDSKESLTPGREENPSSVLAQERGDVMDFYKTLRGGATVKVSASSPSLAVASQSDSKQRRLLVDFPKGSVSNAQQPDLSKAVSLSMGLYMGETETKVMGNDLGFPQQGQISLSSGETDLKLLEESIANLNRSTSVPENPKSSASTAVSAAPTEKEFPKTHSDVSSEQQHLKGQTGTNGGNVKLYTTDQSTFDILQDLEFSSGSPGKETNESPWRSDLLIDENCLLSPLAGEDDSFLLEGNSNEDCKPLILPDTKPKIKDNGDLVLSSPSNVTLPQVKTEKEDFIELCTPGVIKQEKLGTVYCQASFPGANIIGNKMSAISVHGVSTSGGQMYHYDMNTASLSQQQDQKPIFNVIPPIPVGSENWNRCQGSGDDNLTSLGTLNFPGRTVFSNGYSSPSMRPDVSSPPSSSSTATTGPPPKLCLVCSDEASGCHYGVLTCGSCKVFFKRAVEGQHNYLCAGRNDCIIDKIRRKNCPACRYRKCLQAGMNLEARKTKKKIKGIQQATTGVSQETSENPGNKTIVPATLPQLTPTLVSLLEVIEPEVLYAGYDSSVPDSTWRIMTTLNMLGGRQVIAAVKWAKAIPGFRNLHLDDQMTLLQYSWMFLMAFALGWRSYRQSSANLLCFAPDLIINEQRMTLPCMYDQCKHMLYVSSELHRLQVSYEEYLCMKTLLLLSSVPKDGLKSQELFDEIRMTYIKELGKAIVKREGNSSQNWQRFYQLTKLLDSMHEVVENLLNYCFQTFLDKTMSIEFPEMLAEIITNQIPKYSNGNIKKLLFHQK

`C=CC(=O)OCCC(F)(F)C(F)(F)C(F)(F)C(F)(F)C(F)(F)C(F)(F)F`: the call in [1], in [2], in test [3], in test [4], in test [5] and in test [6] was inactive. Further, the molecule was called inactive in [7], in test [8], in [9], in [10], in test [11] and in test [13]. Besides, the call in [14] and in [15] was inactive. The AC50 in [12] is 12.8 µM (active).
`Cc1cc(=O)oc2cc(O)ccc12`: the AC50 was 8.35 µM (active) and 25.5 µM (active) in test [1]; 36 µM (active) in test [10]; 50.6 µM (active) and 53.8 µM (active) in test [12]. The result in test [3], in test [4], in [5], in test [16], in test [6] and in test [8] was inactive. Also, the result in [9], in test [10], in test [11], in test [13] and in test [17] was inactive.
As to `CCCCC(CC)C(=O)OCCOCCOCCOCCOC(=O)C(CC)CCCC` (centres undefined), the values for the AC50 in [1] and in [10] were 27.5 µM (active) and 27.8 µM (active), respectively. Besides, the result in [2], in [3], in test [5], in test [16], in test [6] and in test [7] was inactive. The result in test [8], in test [9], in [13], in test [17], in test [14] and in [15] was inactive.
For the molecule `CS(=O)(=O)c1ccc([C@@H](CC2CCCC2)C(=O)Nc2cnccn2)cc1Cl`, the AC50 was 1.91 µM (active) in test [1]; 60.2 µM (active) in [2]; 170 µM (active) in test [3]; 160 µM (active) in test [4]; 100 µM (active) in [6]; 148 µM (active) in [8]. Moreover, the concentration at half-maximal activity (AC50) in test [13] is 70.7 µM (active). Also, the outcome in test [16], in test [9], in [15] and in [18] was inactive.
